An excerpt weighted towards active compounds, which were near 6.5% of everything screened.
VACV mCherry inh: vaccinia inhibition (mCherry reporter); Vaccinia virus mCherry reporter infection, fluorescence; Potency, µM (top dose mostly 36.5 µM), inactives show at the highest dose activity change, negative = inhibition, usual class: inhibitors; hit rate 0.63% among 310,000; AID 720579; calls by dose curve; tested in A549 cells; note: potency is the fitted concentration of half-maximal effect; nearly all actives have a fitted effect of over 35% in size
MARV entry inh: Marburg virus entry inhibition; Potency, µM (titrated, usually from 37.8 µM), for the others: at the top dose activity change, negative = inhibition, usual class: inhibitors; Marburg virus pseudotyped entry inhibition, cell reporter; hit rate 1.8% among 300,000; calls by dose curve; tested in HEK293 cells; note: potency is the fitted concentration of half-maximal effect
VACV Venus inh: inhibitors of vaccinia virus (Venus reporter). Vaccinia virus Venus reporter expression, fluorescence. Potency, µM (doses to about 36.5 µM), without a hit: top-dose activity change, negative = inhibition, actives largely listed as inhibitors. hit rate 0.46% among 330,000; calls by dose curve; tested in A549 cells; note: potency is the fitted concentration of half-maximal effect; nearly all actives have a fitted effect of over 30% in size
HCMV antiviral: inhibitors of human cytomegalovirus; activity change, negative = inhibition, % at 57.5 µM; HFF cells, HCMV-luciferase reporter, 72 h; active compounds read low; hit rate 4.5% among 410,000; in the data active = activity change below about -60%; inconclusive = no clear call, values can overlap the other calls; inactive = above about -39%
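Luciferase read-out from HCMV-luciferase-infected HFFs (MOI 1 PFU/cell) 72 h post infection at 37C; compounds added after 16 h cell attachment; activity normalized between buffer-only basal and Salinomycin (10uM) inhibitor controls.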
FMDV inh: foot and mouth disease virus antiviral activity; Potency, µM (doses to about 57.9 µM), without a hit: top-dose activity change, negative = inhibition, usual class: inhibitors; AID 1159524; FMDV antiviral cell-based qHTS; hit rate 1.2% among 410,000; calls by dose curve; tested in HEK293T cells; note: read-out not given here; potency is the fitted concentration of half-maximal effect; nearly all actives have a fitted effect of over 45% in size
Lassa entry inh: Lassa virus entry inhibition; Lassa virus pseudotype entry inhibition, cell reporter; Potency, µM (doses to about 37.9 µM), inactives show top-dose activity change, negative = inhibition, most hits filed as inhibitors; hit rate 1.2% among 300,000; AID 540256; calls by dose curve; tested in HEK293 cells; note: potency is the fitted concentration of half-maximal effect; nearly all actives have a fitted effect of over 50% in size
Starred values were filed as active, the others as inactive; i = inactive; ? = inconclusive; / = no result given; [ ] = remark or other dose. % is set by controls: 0 for no effect and ±100 for the full control effect.

SMILES	VACV mCherry inh	MARV entry inh	VACV Venus inh	HCMV antiviral	FMDV inh	Lassa entry inh
O=C(COC(=O)/C=C/c1cccc(Br)c1)NC1CCCC1	-9.0%	-3.2%[46.1 µM]	-1.1%	-100.3*	-2.8%	8.0%[46.1 µM]
Cc1cccc(NC(=S)N=Nc2c(O)[nH]c3ccccc23)c1	-11.2%	?	?	-25.4	-27.6%	?
CN(C(=O)C=Cc1ccccc1)c1ccccc1	-21.1%	3.9%[46.1 µM]	-3.8%	-100.5*	35.9%	2.8%[46.1 µM]
CCc1ccc(C(=O)NN(C(=O)c2ccc(CC)cc2)C(C)(C)C)cc1	-21.9%	?	-9.3%	-25.5	-11.2%	?
O=C(Nc1cccc(Cl)c1Cl)c1cc(S(=O)(=O)NCc2ccc3c(c2)OCO3)ccc1F	-17.2%	/	-20.8%	0.3	-2.8%	2.4%[46.1 µM]
Cc1cccc(CN2C(=O)[C@H]3Cc4c([nH]c5ccccc45)C(C)(C)N3C2=O)c1	/	/	/	37.1	35.5µM*	/
CN(C(=O)c1cc2c(=O)oc3ccccc3c2s1)c1ccc(F)cc1	-14.2%	-12.5%[46.1 µM]	-15.8%	-5.1	-11.9%	2.1%[46.1 µM]
Cc1nn(-c2ccccc2)c(Cl)c1C(=O)OCC(=O)NCCc1ccccc1	-3.6%	11.2µM*	-6.6%	13.4	-6.5%	?
Cc1oc(-c2ccccc2NC(=O)C2CCC2)nc1CNC(=O)c1cccc(C(F)(F)F)c1	-4.8%	/	-5.1%	/	8.9%	/
O=C(N/N=C(\c1ccccc1)c1ccccn1)c1ccccc1Cl	2.51µM*	?	?	-113.5*	?	?
N#Cc1c[nH]n2c(NC3CCCC3)c(-c3ccc(Cl)cc3)nc12	-19.0%	1.41µM*	-14.3%	-20.1	-10.8%	-27.4%[46.1 µM]
O=C(CCS(=O)(=O)c1nc(-c2ccc3c(c2)OCO3)cc(C(F)(F)F)n1)Nc1ccc(Br)cc1	i	?	-12.1%	-98.8*	?	3.4%[46.1 µM]
COc1ccc(N2CCN(C(=O)CCNS(=O)(=O)c3cccs3)CC2)cc1	?	9.4%	12.6µM*	-33.7	/	-2.2%
COc1ccc(-c2cc(-c3ccccc3)nc(N)n2)c(O)c1	?	?	?	11.9	12.5%	?
COc1cc2c(=O)c(C(=O)c3ccc(C)c(C)c3)cn(Cc3ccccc3)c2cc1OC	-2.2%	9.3%[46.1 µM]	-20.8%	-22.7	0.0%	1.2%[46.1 µM]
Nc1c(N(Cc2ccccc2)C(=O)COc2ccc(F)cc2)c(=O)[nH]c(=O)n1Cc1ccccc1	-5.5%	-17.3%	-22.5%	5.3	-4.2%	-2.4%
CC1CC(C)CN(CCOCCSc2ccccc2)C1 (stereo unspecified)	-2.8%	?	-17.5%	4.7	-10.8%	9.2µM*
CC(=O)c1ccccc1OCc1ccc(S(=O)(=O)Cc2ccccc2)cc1	/	/	/	-70.5*	?	/
Cc1ccc(NC(=O)c2cc3c([nH]c2=O)CC(C)(C)CC3=O)cc1	-14.9%	/	-16.1%	/	/	/
O=C(CCS(=O)(=O)c1nc(-c2ccc3c(c2)OCO3)cc(C(F)(F)F)n1)Nc1ccccc1F	-3.6%	-27.3%[46.1 µM]	-19.9%	2.2	?	?
COc1ccc(C)cc1NC(=O)c1ccccc1NS(=O)(=O)c1ccc(Cl)s1	/	/	/	-61.1*	-25.2%	/
CCN(CC)C(=O)c1cc(Cl)ccc1NC(=O)c1ccco1	-28.5%	/	-26.2%	1.3	-9.3%	/
Cc1cccc(-n2nc([N+](=O)[O-])c(=NC3CCN(Cc4ccccc4)CC3)n2O)c1	/	/	/	-63.9*	-21.9%	/
COc1ccc(C(=O)NCC(c2ccc3c(c2)OCO3)N2CCN(c3ccccc3F)CC2)cc1 (stereo unspecified)	-16.7%	/	-18.2%	-5.6	-9.0%	?
CN1CCN(c2oc(-c3ccc(OCc4ccc(Cl)cc4)cc3)nc2C#N)CC1	-13.9%	/	-14.1%	/	/	/
SMILES	VACV mCherry inh	MARV entry inh	VACV Venus inh	HCMV antiviral	FMDV inh	Lassa entry inh
CNC(=S)N/N=C/c1cn(CCOc2cccc(OC)c2)c2ccccc12	3.98µM*	?	?	202.1	-4.9%	?
CN1CCN(c2nc3ccccc3nc2C(C#N)C(=O)OC2CCCCC2)CC1 (stereo unspecified)	/	-41.8%	/	13.1	10.1%	-9.5%
Cc1ccc(Oc2cc([N+](=O)[O-])cc3c2C(=O)Nc2ccccc2O3)cc1	?	?	-9.5%	-78.0*	?	?
COc1cc(/C=C/C(=O)OCC(=O)c2ccc(OC(F)F)cc2)ccc1O	-18.6%	-37.8%	-7.5%	-36.5	31.6µM*	?
COc1ccc(CN2CCN(Cc3ccc(Br)cc3)CC2)c(OC)c1OC	/	/	/	-68.0*	?	/
CCCCNC(=O)c1nc2ccccc2nc1-c1ccc(F)cc1	/	/	/	-1.7	/	/
CN(C)C(=O)CSc1nc2ccc(N3C(=O)c4ccccc4C3=O)cc2s1	/	/	/	-65.4*	0.5%	/
CN(C)c1ccc(-c2nn3c(-c4ccccc4Cl)nnc3s2)cc1	-10.5%	-33.4%	-22.4%	-74.3*	-10.6%	?
Nc1ccc2c(c1)C=C/C2=C\c1ccccc1	-28.2%	/	-25.8%	/	/	/
Cc1cccc(Cc2c(C)nc3c(-c4ccccc4)c(C)[nH]n3c2=O)c1	?	?	?	-79.4*	-9.4%	?
CCN(C)C(=O)C1=COC2=NC(=O)N(Cc3cccc(Cl)c3)CCN12	/	/	/	-7.1	/	/
Cc1ccc(-c2nnc3n2N=C(c2ccccc2Br)CS3)cc1	-23.6%	?	-16.9%	-77.8*	-18.4%	?
CC(=O)NC1=C(N2CC2C)C(=O)C(NC(C)=O)=C(N2CC2C)C1=O (stereo unspecified)	-0.1%	-7.8%	-11.2%	-10.7	2.0%	-11.8%
COc1ccc(-c2n[nH]c(C)c2-c2ccc(Cl)cc2)c(O)c1OC	/	-11.5%	/	?	31.6µM*	?
CC(C)C[C@@H](CN1CCCC1CN1C(=S)NC[C@@H]1Cc1ccc(O)cc1)N1C[C@H](Cc2ccc(O)cc2)N(CCc2ccccc2)C1=S (stereo partly specified)	-3.1%	/	10µM*	-94.8*	0.0%	/
CCn1c(SCc2ccccc2C)nc(=O)c2c(C(=O)OC)cc(C3CC3)nc21	-20.3%	/	-16.3%	-5.8	?	?
NS(=O)(=O)c1ccc(CCNC(=O)CN2CCC(Cc3ccccc3)CC2)cc1	-6.9%	?	-17.0%	-76.1*	-30.1%	-16.0%[46.1 µM]
CSc1ccc(C2c3[nH]c4ccccc4c3CCN2C(=O)CCC2CCCC2)cc1 (stereo unspecified)	-8.6%	/	7.8%	-77.9*	-6.1%	?
Cn1nc(-c2ccc(OCC(=O)Nc3cccnc3)cc2)c2ccccc2c1=O	/	-12.7%	/	97.5	35.5µM*	-4.2%
O=C(Nc1ccccc1-c1ccccc1)c1ccc(Cl)c([N+](=O)[O-])c1	20µM*	7.31µM*	12.6µM*	-32.3	-9.1%	23.1µM*
